Experimental data as given in PubChem BioAssay AID652245 (The Scripps Research Institute Molecular Screening Center, 2013).
Screen size: about 1,600 compounds; about 920 (58%) were called active.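 Rule for the calls: active = inhibition above the primary screen's cutoff, the mean inhibition of all screened compounds plus 3 SD (cut at about 13% in these data); inactive = the rest.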 The set was probably picked from earlier hits. Not all results are given here.

The compounds below were run against Galanin receptor type 3 (Homo sapiens) (UniProt O60755) (assay: GalR3 antagonist hit confirmation, cell-based, fluorescence, triplicate (AID 652245;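 note: 0% = forskolin plus galanin and 100% = forskolin alone with DMSO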)). Details: HEK293 GalR3 CNG cAMP biosensor, membrane potential fluorescence; at 3 µM; active compounds read high; challenged with forskolin and galanin at EC90; galR3 fused to GalR1 carboxy tail.
Sequence of Galanin receptor type 3 (Homo sapiens) (O60755 1-299 limits assumed): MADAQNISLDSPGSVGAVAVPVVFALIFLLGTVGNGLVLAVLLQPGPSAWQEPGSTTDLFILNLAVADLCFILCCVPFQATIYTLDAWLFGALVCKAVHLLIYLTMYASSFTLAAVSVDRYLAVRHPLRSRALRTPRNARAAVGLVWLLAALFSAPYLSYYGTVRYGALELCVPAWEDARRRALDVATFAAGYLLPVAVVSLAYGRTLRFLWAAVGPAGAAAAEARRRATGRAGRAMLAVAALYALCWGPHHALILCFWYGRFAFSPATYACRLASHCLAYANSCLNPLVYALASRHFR

inhibition, inactive:
CCCn1nc(C(=O)NNC(=O)CSCC(=O)Nc2cc(C)on2)c2ccccc2c1=O 3.6%
COc1ccc(-c2csc(-c3cccs3)n2)cc1OC -4.97%
COc1ccc(N(C(=O)CNC(=O)c2ccco2)C(C(=O)NCC2CCCO2)c2ccccc2)cc1Cl (stereo unspecified) 0.26%
CSc1nc(N(C)NC(=O)c2cccc(C)c2)c2ccccc2n1 6%
Cc1c(Cl)cccc1NC(=O)CSc1ccc(-c2cccnc2)nn1 -1.99%
CCc1ccc(-c2nc(SCC(=O)NC3CCCC3)n[nH]2)cc1 3.25%
CCn1c(-c2cc(OC)ccc2OC)csc1=Nc1c(C)n(C)n(-c2ccccc2)c1=O 2.25%
C[C@@]12C(=O)N(c3cccc(Br)c3)C(=O)N1[C@H](c1ccc(Cl)cc1)[C@@H]1C(=O)N(C3CCCCC3)C(=O)[C@@H]12 -8.96%
COCCNC(=O)/C(C#N)=C/c1cccc(OCc2ccccc2)c1 -3.13%
Cc1c(C=O)c2ccccc2n1CC(=O)O -2.92%
COc1ccc(CCNc2nc3ccc(C)cc3n3cnnc23)cc1OC 12.1%
COC(=O)c1cccc([N+](=O)[O-])c1CS(=O)(=O)c1ccc(C)cc1 4.93%
COc1cc(C(=O)Nn2c(O)c(C3=c4ccccc4=NC3=O)sc2=S)ccc1O 5.9%
Nc1nc(NCC(=O)O)nc(N2CCCCCC2)c1[N+](=O)[O-] 8.6%
O=C(/C=C/c1c(F)cccc1Cl)Nc1nn[nH]n1 5.44%
O=C(CC1C(=O)NCCN1CC(c1ccccc1)c1ccccc1)NCCc1cn[nH]c1 (stereo unspecified) -1.25%
CCOC(=O)c1c(NC(=O)CSc2nccc(=O)[nH]2)sc(C)c1C -4.89%

inhibition, active:
Nc1nonc1-n1nnc(C(=O)N/N=C/c2cc(Br)ccc2O)c1CSC1=NCCS1 63.2%
O=C(Nc1ccccc1Cl)/C(Cl)=C(\Cl)S(=O)c1ccccc1 (stereo unspecified) 21.5%
Cn1c(N)c(C(=O)COC(=O)c2cnc(Cl)c(Cl)c2)c(=O)n(C)c1=O 15.8%
CC(C)(CNC(=O)c1ccc(Cl)c(S(=O)(=O)N2CCc3ccccc3C2)c1)N1CCOCC1 111%
CC(=O)N1CCCc2cc(S(=O)(=O)N3CCCC(C(=O)N4CCN(c5cccc(Cl)c5)CC4)C3)ccc21 (stereo unspecified) 92.5%
CN(Cc1cccnc1)C(=O)c1cc(COc2ccc3ncccc3c2)on1 103%
CCOc1ccc(Br)cc1CSC(=N)N 56.7%
COc1ccc(C2CC(=O)Nc3sc(=N)c4c(N)c(C#N)c(N)nc4c32)cc1OC (stereo unspecified) 69.2%
COc1cc(Cl)c(C)cc1NC(=O)[C@@H]1CCCN1C(=O)c1cccs1 17.8%
O=C(CC(O)(C(F)(F)F)C(F)(F)F)Nc1ccc(Cl)c(Cl)c1 81.5%
C#Cc1ccc(NC(=O)C2(C)CCN2C(=O)Cc2ccc(-c3ccccc3)cc2)cc1 (stereo unspecified) 90.1%
CCN1/C(=C\c2ccc3ccccc3[n+]2CC)Sc2cc(C)ccc21 55.5%
Cn1nccc1C(=O)NC1CCCc2c1cnn2-c1ccc(F)cc1F (stereo unspecified) 114%
NC(=O)c1ccc(NC(=O)COC(=O)C(Cc2ccccc2)NC(=O)c2ccccc2)cc1 (stereo unspecified) 22.3%
Nc1ncnc2c1ncn2C1OC(CO)CC1O (stereo unspecified) 49.1%
CCCOc1ccc(Cc2c(Cl)nc(SC)nc2NC)cc1 94.2%
COc1ccc(C2Nc3ccccc3C(=O)N2c2ccc(Cl)cc2)cc1Cn1cc([N+](=O)[O-])cn1 (stereo unspecified) 36.9%
Cc1nc2ccccc2cc1OCc1ccc(F)cc1 83.8%
CSc1nccc(NC(=O)c2ccc(C(C)(C)C)cc2)n1 104%
OC[C@@H]1CN(Cc2ccc(-c3ccccc3)cc2)C[C@H](n2cnc3c(NC4CCCC4)ncnc32)O1 92.5%
CSc1nc(N)c(C#N)c(-c2ccccc2Cl)c1C#N 84.8%
COc1ccc(NS(=O)(=O)c2ccc(NC(=O)c3ccc(N(C)S(C)(=O)=O)cc3)cc2)cc1 106%
c1ccc(Cc2ccc(OCCn3ccnc3)cc2)cc1 35.9%
c1coc(CNc2ncnc3ccccc23)c1 28.1%
